Results on 20 compounds are retold here after PubChem BioAssay (NCI).

Test systems include HCT-15 colon; HT29 colon; SNB-75 CNS; SNB-19 CNS; U251 CNS; PC-3 prostate; SK-MEL-5 melanoma; UACC-62 melanoma; LOX IMVI melanoma; SK-MEL-28 melanoma.
Assay in all cases: NCI-60 one-dose screen, 48 h (100 = growth as untreated, 0 = no growth, -100 = all killed)
Holding throughout (conditions): 10 µM unless noted

Structures are written as SMILES. Compounds without any hit were thinned out: in the full panel of roughly 83,000, 20% have a hit.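 Method: cells in 96-well plates; compound added at one concentration; 48 h incubation; percent growth measured; values under 10 scored active.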 Values without a mark were called inactive. Calls of active or inactive are those of the source.

Take `Cc1cccc(C)c1NC(=O)Nc1ccccc1`: the growth was 25.5% in the assay with HCT-15 colon; 27.3% in the assay on HT29 colon; 108% with SNB-75 CNS; 90.8% in the assay on SNB-19 CNS; 77.4% in the assay with U251 CNS; 70.7% in the assay on PC-3 prostate. In addition, the growth in the assay on SK-MEL-5 melanoma is 101%; with UACC-62 melanoma it was 71.6%; in the assay on LOX IMVI melanoma, 69.8%; with SK-MEL-28 melanoma, 108%.
`CC1=C([Se]CC(OC(=O)[C@@H](CO)NC(=O)OC(C)(C)C)C(=O)NCCCCCC(=O)OCc2ccccc2)C(=O)c2ccccc2C1=O` (stereo not given in full): the growth was -45.8% (active) with HCT-15 colon; -67.5% (active) with HT29 colon; -99.6% (active) with SNB-75 CNS; -87% (active) in the assay on SNB-19 CNS; -85.8% (active) in the assay with U251 CNS; -72.6% (active) with PC-3 prostate. Moreover, the growth in the assay on SK-MEL-5 melanoma was -89.9% (active); with UACC-62 melanoma it was -76% (active); in the assay with LOX IMVI melanoma, -76.6% (active); in the assay with SK-MEL-28 melanoma, -89.1% (active).
`COc1ccc(NC(=O)c2sc3nc(C)c(C(=O)c4ccccc4)cc3c2N)cc1`: the growth in the assay on HCT-15 colon is 95.2%; in the assay on HT29 colon, 89.8%; in the assay on SNB-75 CNS, 107%; with SNB-19 CNS it was 90.8%; with U251 CNS, 100%; in the assay on PC-3 prostate, 97%. Further, the growth with SK-MEL-5 melanoma is 103%; in the assay on UACC-62 melanoma, 79.9%; in the assay with LOX IMVI melanoma, 108%; in the assay on SK-MEL-28 melanoma, 89.9%.
Consider `COc1cc(OCc2cccc(-c3ccccc3)c2C)cc(OC)c1CN1CCCCC1C(=O)NCCOCCOCCN` (stereo not given), for which the growth was 87.9% with HCT-15 colon; 5.46% (active) in the assay with HT29 colon; 73.8% in the assay with SNB-75 CNS; 67.9% in the assay on SNB-19 CNS; 25.7% in the assay on U251 CNS; 74.6% in the assay with PC-3 prostate. The growth is 87.2% with SK-MEL-5 melanoma, 99.4% in the assay on UACC-62 melanoma, -73.7% (active) with LOX IMVI melanoma and 87.7% in the assay with SK-MEL-28 melanoma.
For `CSc1nn2c(-c3cc4cc(Br)ccc4oc3=O)ccnc2c1C#N`, the growth with HCT-15 colon is 102%; in the assay with HT29 colon, 114%; in the assay on SNB-75 CNS, 90.5%; in the assay on SNB-19 CNS, 105%; in the assay with U251 CNS it was 102%; with PC-3 prostate it was 105%. For the same compound, the growth in the assay with SK-MEL-5 melanoma was 101%; with UACC-62 melanoma, 99.7%; in the assay with LOX IMVI melanoma, 97.4%; in the assay with SK-MEL-28 melanoma it was 105%.
For `COC(=O)[C@@H](Cc1c[nH]c2ccccc12)NC[C@@H](O)CN1C(=O)/C(=C\c2cc(OC)c(OC)c(OC)c2)c2ccccc21`, the growth in the assay with HCT-15 colon was 53.9%; in the assay on HT29 colon, 40.9%; in the assay on SNB-75 CNS, 58.3%; in the assay with SNB-19 CNS, 66.2%; with U251 CNS it was 55.6%; with PC-3 prostate, 46.2%. Also, the growth with SK-MEL-5 melanoma is 59.8%; in the assay with UACC-62 melanoma it was 49.8%; with LOX IMVI melanoma, 50.9%; in the assay on SK-MEL-28 melanoma it was 85.5%.
For the compound `CCCCC1=C(Br)C(=O)c2ncccc2C1=O`, the growth in the assay on HCT-15 colon is 100%; in the assay with HT29 colon, 104%; in the assay with SNB-75 CNS, 91.9%; with SNB-19 CNS, 97.9%; with U251 CNS it was 95.5%; in the assay on PC-3 prostate, 90%. Besides, the growth is 90.3% in the assay with SK-MEL-5 melanoma, 93.4% with UACC-62 melanoma, 94.6% with LOX IMVI melanoma and 115% in the assay on SK-MEL-28 melanoma.
Consider `CCCC1Cc2cc(-n3nc(C)c4c3CC(C)(C)CC4=O)cc(NC3CCC(O)CC3)c2C(=O)N1` (stereo not given), for which the growth in the assay with HCT-15 colon was 26.1%; with HT29 colon, 11.6%; in the assay on SNB-75 CNS it was 66.6%; in the assay on SNB-19 CNS it was 50%; with U251 CNS, 41.5%; in the assay on PC-3 prostate it was 42.8%. The growth in the assay with SK-MEL-5 melanoma is 40.7%; in the assay on UACC-62 melanoma it was 6.33% (active); with LOX IMVI melanoma, 5.91% (active); in the assay with SK-MEL-28 melanoma, 31.5%.
For the compound `COC(=O)c1sc(-c2ccc(C)cc2)cc1O`, the growth in the assay with HCT-15 colon was 101%; in the assay on HT29 colon it was 108%; with SNB-75 CNS it was 105%; in the assay on SNB-19 CNS, 101%; in the assay on U251 CNS it was 96.5%; in the assay with PC-3 prostate it was 102%. In addition, the growth in the assay with SK-MEL-5 melanoma is 103%; in the assay on UACC-62 melanoma it was 97.1%; with LOX IMVI melanoma, 101%; in the assay on SK-MEL-28 melanoma, 113%.
Turning to `O=C(/C=C/c1ccc([N+](=O)[O-])cc1)c1cccc(Nc2nc(Nc3ccccc3)nc(Nc3ccccc3)n2)c1`, the growth was 68.6% in the assay on HCT-15 colon; 68.2% in the assay with HT29 colon; 52.4% with SNB-75 CNS; 93.7% in the assay on SNB-19 CNS; 58% in the assay on U251 CNS; 62.1% in the assay on PC-3 prostate. For the same compound, the growth was 62.8% with SK-MEL-5 melanoma, 82.7% in the assay on UACC-62 melanoma, 67.9% in the assay with LOX IMVI melanoma and 88.3% in the assay on SK-MEL-28 melanoma.
Consider `CCN(CC)CCCNc1cc(OC)cc2cccnc12`, for which the growth in the assay with HCT-15 colon is 99.7%; with HT29 colon, 91.6%; with SNB-75 CNS, 111%; in the assay on SNB-19 CNS it was 109%; with U251 CNS, 94.8%; in the assay on PC-3 prostate, 93.8%. Besides, the growth with SK-MEL-5 melanoma is 95.3%; in the assay with UACC-62 melanoma, 110%; in the assay with LOX IMVI melanoma, 97.2%; with SK-MEL-28 melanoma, 126%.
As to `Cc1cc2c(c(C)n1)CN(C(=O)Nc1nc(-c3cncs3)ccc1N)C2`, the growth was 102% with HCT-15 colon; 91% in the assay with HT29 colon; 90.3% in the assay with SNB-75 CNS; 99.5% with SNB-19 CNS; 86.9% in the assay with U251 CNS; 104% with PC-3 prostate. Besides, the growth was 105% in the assay on SK-MEL-5 melanoma, 91.9% in the assay on UACC-62 melanoma, 111% in the assay on LOX IMVI melanoma and 105% in the assay with SK-MEL-28 melanoma.
In the case of `CCOC(=O)CSc1nc2sc3c(c2c(=O)n1-c1ccccc1)CCCCC3`, the growth is 104% with HCT-15 colon; 102% in the assay with HT29 colon; 112% in the assay on SNB-75 CNS; 89.2% with SNB-19 CNS; 93.4% with U251 CNS; 109% with PC-3 prostate. Besides, the growth is 97.6% in the assay with SK-MEL-5 melanoma, 99.5% in the assay on UACC-62 melanoma, 101% in the assay on LOX IMVI melanoma and 112% in the assay with SK-MEL-28 melanoma.
On to `O=C1CC2C=CCN2C=C1NC(=O)c1ccccc1` (stereo not given), for which the growth is 100% in the assay on HCT-15 colon; 97.9% in the assay with HT29 colon; 96.8% with SNB-75 CNS; 108% in the assay on SNB-19 CNS; 97.2% with U251 CNS; 99.7% with PC-3 prostate. The growth with SK-MEL-5 melanoma was 100%; in the assay on UACC-62 melanoma, 109%; with LOX IMVI melanoma it was 99.3%; in the assay with SK-MEL-28 melanoma it was 103%.
On to `C(=N\Nc1nnc2n1N=C(c1ccccc1)CS2)/c1ccc(OCc2ccccc2)cc1`, for which the growth with HCT-15 colon is 97.4%; in the assay on HT29 colon, 114%; in the assay on SNB-75 CNS, 108%; in the assay on SNB-19 CNS, 102%; in the assay on U251 CNS, 97.6%; with PC-3 prostate, 76.2%. Also, the growth in the assay with SK-MEL-5 melanoma was 82.9%; in the assay with UACC-62 melanoma, 89.8%; in the assay with LOX IMVI melanoma, 95.8%; with SK-MEL-28 melanoma, 104%.
Regarding `Cn1cc(-c2nc(-c3c[nH]c4c(Cl)nccc34)cs2)c2ccccc21`, the growth is 98.6% in the assay on HCT-15 colon; 83.5% in the assay on HT29 colon; 108% in the assay on SNB-75 CNS; 94.5% in the assay with SNB-19 CNS; 86.3% in the assay on U251 CNS; 86.1% in the assay on PC-3 prostate. Moreover, the growth in the assay on SK-MEL-5 melanoma was 91.2%; in the assay with UACC-62 melanoma, 97.5%; in the assay on LOX IMVI melanoma it was 102%; with SK-MEL-28 melanoma, 108%.
For `CCCCN(CCC#N)C(N)=O`, the growth in the assay with HCT-15 colon is 101%; with HT29 colon, 114%; in the assay on SNB-75 CNS, 105%; with SNB-19 CNS it was 98.9%; in the assay on U251 CNS, 107%; in the assay on PC-3 prostate, 91.2%. Besides, the growth with SK-MEL-5 melanoma was 99.5%; in the assay with UACC-62 melanoma, 95.4%; in the assay with LOX IMVI melanoma, 105%; in the assay on SK-MEL-28 melanoma it was 102%.
Regarding `COc1cc(OC)cc(C(=O)Nc2cnc(Nc3ccc(N4CCOCC4)nc3)nc2Oc2ccc(C(F)(F)F)cc2)c1`, the growth with HCT-15 colon was 75.4%; in the assay with HT29 colon, 46.8%; with SNB-75 CNS, -14.5% (active); in the assay with SNB-19 CNS it was 44.1%; in the assay on U251 CNS, 65.6%; with PC-3 prostate it was 71.4%. The growth in the assay on SK-MEL-5 melanoma is 93%; in the assay on UACC-62 melanoma, 76.3%; in the assay on LOX IMVI melanoma, 69.7%; in the assay with SK-MEL-28 melanoma, 98.9%.
In the case of `Cc1ccc(C23CCC(=O)N2CCc2cncn23)cc1` (stereo not given), the growth with HCT-15 colon was 98.9%; in the assay with HT29 colon, 98.3%; in the assay on SNB-75 CNS, 111%; in the assay on SNB-19 CNS, 97.7%; in the assay on U251 CNS it was 97.2%; in the assay on PC-3 prostate, 95%. Further, the growth with SK-MEL-5 melanoma is 98.8%; in the assay on UACC-62 melanoma, 95.8%; in the assay with LOX IMVI melanoma it was 105%; in the assay with SK-MEL-28 melanoma, 106%.
For `CNc1nc2ncc(-c3c(C)noc3C)cc2n1Cc1ccccc1`, the growth was 51.2% with HCT-15 colon; 31.8% with HT29 colon; 0.561% (active) in the assay with SNB-75 CNS; 59.3% in the assay on SNB-19 CNS; 61% in the assay with U251 CNS; 32.2% in the assay with PC-3 prostate. For the same compound, the growth with SK-MEL-5 melanoma was 47.9%; with UACC-62 melanoma, 17%; with LOX IMVI melanoma it was 32.5%; in the assay on SK-MEL-28 melanoma it was 57.4%.
